Inconclusive results are not listed. Where a call stands in place of a potency, no number is given. Calls of active or inactive are those of the source. Calls follow the shape of the dose curve; as a rule, active = well fitted activation curve with a large enough effect; inconclusive = small, poorly fitted or top-dose-only effect; inactive = flat fitted curve, though single readings scatter.
Potency is read from the fitted curve at half-maximal effect.

A short description of the experiment: qHTS for Inhibitors of Cell Surface uPA Generation: FP59 Counterscreen for Cherry-picked Compounds. As to conditions: FP59 anthrax toxin cytotoxicity counterscreen, cells; series mostly up to 115 µM.
Take `CC(C)Cn1cnc2c1c(=O)[nH]c(=O)n2Cc1ccccc1`: the Potency entry is “inactive”.

In the case of `CCOc1ccc(OCC)c(NC(=O)c2ccc(CNc3c(N4CCCC4)c(=O)c3=O)cc2)c1`, the Potency result was “inactive”.

For `CCCCn1c(-c2cccnc2)nc2cc3[nH]c(=O)c(C(C)C)nc3cc21`, the Potency result is “inactive”.

Regarding `CCOC(=O)c1ccccc1N=Cc1c(O)c2ccccc2oc1=O`, the Potency entry was “inactive”.

In the case of `O=C(O)CCCC(=O)NCCCCc1ccccc1`, the Potency result is “inactive”.

Take `COc1ccc(CCN=c2c([N+](=O)[O-])nn(-c3cccc(C)c3)n2O)cc1OC`: the Potency entry was “inactive”.

On to `CCCc1nn2c(=O)cc(CSCC(=O)Nc3ccccc3)nc2s1`, for which the Potency entry is “inactive”.

With `CCOC(=O)c1c(C)oc2ccc(OC(=O)COc3c(F)c(F)c(F)c(F)c3F)cc12`, the Potency result is “inactive”.

As to `Cc1ccc(C)c(NC(=O)CCN2CCN(c3ccccc3F)CC2)c1`, the Potency result is “inactive”.

On to `CSc1nc(-c2ccccc2)nc(C(Cl)Cl)n1`, for which the Potency entry is “inactive”.

For the molecule `Cc1c([N+](=O)[O-])c2ccc(O)cc2n1-c1ccccc1`, the Potency result is “inactive”.

For the molecule `c1ccc(C2[C@H]3CN(Cc4cccnc4)[C@H](c4ccccc4)C34CC2(c2ccccc2)C4)cc1` (some centres undefined), the Potency entry was “inactive”.

`O=C(CC1(O)C(=O)Nc2ccccc21)c1cccc(Br)c1` (centres undefined): the Potency result is “inactive”.

`O=C(NNC(=O)c1cccc(-n2cccc2)c1)c1ccc(F)cc1`: the Potency entry was “inactive”.

For `Cc1ccc(S(=O)(=O)N2CCOCC2)cc1NC(=O)CSc1nc(N)cc(N)n1`, the Potency entry is “inactive”.

Consider `C=CCN1C=C2C(=O)C(C)(OC(=O)c3cnc4ccccc4n3)C(=O)C=C2C=C1/C=C/COC` (centres undefined), for which the Potency result is “inactive”.

With `S=C(Nc1ccccc1Cl)N1CCCC(c2ccccc2)=N1`, the Potency was 23.3 µM (active).

Regarding `CC(C)(C)OC(=O)NCCCCCNC(=O)c1[nH]cnc1C(=O)Nc1ccc(Cl)cc1`, the Potency result was “inactive”.

Turning to `COc1ccc2nc(SC(C)C(=O)NC3(C#N)CCCCC3)[nH]c2c1` (centres undefined), the Potency result was “inactive”.

With `O=S(=O)(NCC(c1cccnc1)N1CCOCC1)c1ccccc1` (centres undefined), the Potency entry is “inactive”.

As to `CCOC(=O)c1c(NC(=O)COc2ccccc2C#N)sc2c1CC(C)(C)NC2(C)C`, the Potency entry was “inactive”.

Regarding `Cc1ccc(NC(=O)C(C)S)cc1` (centres undefined), the Potency entry was “inactive”.

For `CN(CCO)c1ccc(C(C(=O)c2ccccc2)c2ccc(N(C)CCO)cc2)cc1`, the Potency result is “inactive”.

As for `CC1(C(=O)OCC(=O)Nc2ccc(Cl)cn2)CC1(Cl)Cl` (centres undefined), the Potency result is “inactive”.

On to `CC1=NN(C(N)=S)C(=O)C1N=Nc1ccccc1C(=O)O` (centres undefined), for which the Potency result was “inactive”.

In the case of `Cc1cccc(-c2nc(CS(=O)CC(=O)NCc3cccs3)c(C)o2)c1` (centres undefined), the Potency entry was “inactive”.

For the molecule `CS(=O)(=O)Nc1cccc(C2=NN(S(=O)(=O)c3ccccc3)C(c3ccco3)C2)c1` (centres undefined), the Potency entry was “inactive”.

Turning to `CCCN1CCN(C2CCCCC2NS(=O)(=O)c2ccc(Cl)cc2)CC1` (centres undefined), the Potency entry is “inactive”.

Turning to `CCOC(=O)c1c(NC(=O)CC2SC(N)=NC2=O)sc2c1CCC(C)C2` (centres undefined), the Potency entry was “inactive”.

`Cc1ccc2cc(C=O)c(Cl)nc2c1`: the Potency entry was “inactive”.

With `COC(=O)[C@H](CC(C)C)N(Cc1ccccc1)S(=O)(=O)N(Cc1ccc(OC)cc1)[C@@H](CC(C)C)C(=O)OC`, the Potency entry was “inactive”.

With `Nc1nc2ccc(Br)cc2o1`, the Potency entry was “inactive”.

Consider `O=C1[C@H]2[C@@H](c3ccc(F)cc3)N3C(=O)N(c4cccc(F)c4)C(=O)[C@@]3(Cc3ccc(Cl)cc3)[C@H]2C(=O)N1C1CCCCC1`, for which the Potency entry was “inactive”.

With `C[C@@H]1O[C@@H](O[C@@H]2C(=O)c3c(O)cc(O)cc3O[C@H]2c2ccc(O)c(O)c2)[C@H](O)[C@H](O)[C@H]1O`, the Potency entry is “inactive”.

As to `O=C(OCC(=O)N1CCOCC1)c1c(Cl)ccc(Cl)c1Cl`, the Potency entry was “inactive”.

Turning to `Cc1ccc(NC(=O)CCCn2c(=S)[nH]c3ccsc3c2=O)cc1C`, the Potency entry is “inactive”.

Turning to `C[C@@H](CSc1ccccc1)CN1CC[C@H](O)CCC1=O`, the Potency entry is “inactive”.

As to `CCN(c1ccccc1)S(=O)(=O)c1ccc(NC(=O)c2ccco2)cc1`, the Potency result was “inactive”.

On to `O=C1C[C@@H]2CCN3C(=O)CCC[C@@H]([C@H]23)[C@H]1Cc1ccccc1`, for which the Potency result was “inactive”.
